APOBEC3G inh: inhibitors of human APOBEC3G DNA deaminase | hit rate 0.28% among 330,000 | Q9HC16 | recombinant A3G, ssDNA deamination FAM/TAMRA fluorescence | inhibition, % at 20 µM;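 active = inhibition of at least 40% at 20 µM, with no more than 30% in the related APOBEC3A deaminase screen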
NPR1 activator: GC-A (human) enzyme activation. HEK293 GC-A cells, cGMP TR-FRET, EC30 ANP; 0% at EC30 ANP, 100% saturating ANP. activation, % at 10 µM. hit rate 0.14% among 370,000. AID 1671463; in the data active = activation above about 40%
FAS-TE inh: blocks the thioesterase domain of human fatty acid synthase; P49327; recombinant FAS-TE, OMFH fluorogenic substrate, fluorescence endpoint; inhibition, % at 15 µM; hit rate 0.67% among 360,000;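 active = compounds whose normalised, plate-corrected inhibition of enzyme fluorescence in the single-dose primary screen is 50% or more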
APOBEC3A inh: blocks human APOBEC3A ssDNA deamination; P31941; recombinant A3A, FAM/TAMRA ssDNA deamination fluorescence; inhibition, % at 20 µM; hit rate 0.41% among 330,000; AID 493011;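 active = at least 40% inhibition at 20 µM here, with at most 30% in a related deaminase screen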
NPR2 activator: GC-B (human) receptor activation; P20594; HEK293-GC-B cells, CNP EC30, cGMP TR-FRET; 0% at EC30 CNP, 100% saturating CNP; activation, % at 10 µM; hit rate 0.11% among 370,000;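 active = activation at 10 µM reaching about 35% in either raw or pattern-adjusted values, limit read from the data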
Target sequence (P20594 whole entry, looked up): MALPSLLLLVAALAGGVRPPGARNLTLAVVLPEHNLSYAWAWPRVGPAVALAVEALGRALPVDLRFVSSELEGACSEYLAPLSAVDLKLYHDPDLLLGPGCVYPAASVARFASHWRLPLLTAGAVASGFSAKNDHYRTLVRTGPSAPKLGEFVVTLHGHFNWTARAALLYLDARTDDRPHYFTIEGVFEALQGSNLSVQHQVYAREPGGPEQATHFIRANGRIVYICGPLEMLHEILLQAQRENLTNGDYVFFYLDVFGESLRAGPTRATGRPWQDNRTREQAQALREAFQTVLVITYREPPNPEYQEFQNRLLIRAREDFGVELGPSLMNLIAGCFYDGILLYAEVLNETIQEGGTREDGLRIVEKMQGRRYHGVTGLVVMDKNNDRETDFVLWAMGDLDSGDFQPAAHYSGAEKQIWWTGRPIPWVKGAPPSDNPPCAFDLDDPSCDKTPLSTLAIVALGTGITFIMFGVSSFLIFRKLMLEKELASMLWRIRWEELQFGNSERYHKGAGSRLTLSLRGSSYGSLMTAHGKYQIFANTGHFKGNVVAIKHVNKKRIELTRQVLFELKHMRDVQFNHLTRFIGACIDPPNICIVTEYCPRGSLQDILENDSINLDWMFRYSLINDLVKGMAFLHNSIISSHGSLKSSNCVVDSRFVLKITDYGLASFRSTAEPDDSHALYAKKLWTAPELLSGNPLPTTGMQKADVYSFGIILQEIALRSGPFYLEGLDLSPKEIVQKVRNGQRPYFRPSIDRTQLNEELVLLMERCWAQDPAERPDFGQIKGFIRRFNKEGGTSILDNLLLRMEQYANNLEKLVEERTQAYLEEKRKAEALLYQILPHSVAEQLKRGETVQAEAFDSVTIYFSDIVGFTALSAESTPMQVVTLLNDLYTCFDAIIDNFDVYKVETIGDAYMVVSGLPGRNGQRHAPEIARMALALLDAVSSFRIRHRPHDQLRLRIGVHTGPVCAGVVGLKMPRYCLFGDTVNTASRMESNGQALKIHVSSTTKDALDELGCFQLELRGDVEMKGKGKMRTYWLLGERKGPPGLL
FAS-TE inh conf: FAS thioesterase (human) inhibition, confirmation; recombinant FAS-TE, OMFH fluorogenic substrate, fluorescence; inhibition, % at 15 µM; hit rate 45% among 2,300; AID 624325; shares compounds with FAS-TE inh;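 active = compounds inhibiting the enzyme by at least 50% at 15 µM in any one of the replicates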
A number is an active result; - = inactive; . = no result shown. Sampled rows, rich in hits. Any-hit rate of the full collection: about 1.4%.

SMILES | APOBEC3G inh | NPR1 activator | FAS-TE inh | APOBEC3A inh | NPR2 activator | FAS-TE inh conf
COc1cc(/C=N/Nc2nc(N3CCCCC3)nc(N3CCCCC3)n2)ccc1OC(=O)c1ccco1 | - | . | . | - | . | .
O=C(Oc1cccc(/C=N/Nc2nc(Nc3ccccc3)nc(N3CCOCC3)n2)c1)c1ccco1 | - | - | 62 | - | - | -
CCOC(=O)c1nc(NNC(=O)c2ccc([N+](=O)[O-])cc2)sc1C | - | - | 53 | - | - | -
COC(=O)[C@]12C[C@H](CC(=O)NCc3ccc(C)o3)C(=O)N(CCc3ccc(OC)c(OC)c3)C1=C[C@H](C(C)C)O[C@@H]2C1CC1 | . | - | . | . | - | .
CCOC(=O)[C@@]12CCCC=C1N(CCc1ccc(Cl)cc1)C(=O)[C@H]2CC(=O)NCc1ccccc1 | . | - | . | . | - | .
Cc1ccc(S(=O)(=O)N2CC3(COC(C)(C)OC3)C[C@H]2CON2C(C)(C)CCCC2(C)C)cc1 | . | - | . | . | - | .
COC(=O)c1cc(NC(=O)N2c3ccccc3Sc3ccccc32)cc(C(=O)OC)c1 | - | - | 72.1 | - | - | -
COc1ccc(CNS(=O)(=O)/C=C/c2ccccc2CNC(=O)OC(C)(C)C)cc1 | . | - | . | . | - | .
COc1ccc(-c2nnc(SCC(=O)Nc3cc(C)on3)n2C)cc1OC | - | - | - | - | - | .
O=C1CN(C(=O)c2cc([N+](=O)[O-])ccc2Cl)C(c2ccc(F)cc2)c2cc(F)ccc2N1 (stereo not drawn) | - | - | 75 | - | - | -
Cc1cccc(C(=O)NCCC(=O)Nc2ccc(C)c(F)c2)c1 | - | - | - | - | - | .
CCCC(C)NC(=O)c1cc(C(=O)OC)cc([N+](=O)[O-])c1 (stereo not drawn) | - | - | - | - | - | .
S=C(Nc1ccc(Cl)c(Cl)c1)Nc1nnc(-c2ccncc2)s1 | . | - | . | . | - | .
COc1cc2c(cc1NC(=O)CSc1nnc(-c3ccccc3F)n1-c1ccc(C)cc1)oc1ccccc12 | . | - | . | . | - | .
Fc1ccc(-c2cc(-c3nnc4sc(-c5cccs5)nn34)[nH]n2)cc1 | . | - | . | . | - | .
Cc1cc(N2CCN(C(c3ccccc3)c3ccc(Cl)cc3)CC2)n2ncnc2n1 (stereo not drawn) | - | - | 58 | - | - | -
CC[C@]1(c2cccc(C)c2)C(=O)N(C(=O)OC)N1C(=O)OC | - | - | 62 | - | - | 59
Cc1ccc2c(c1)[C@H]1[C@H](CO2)[C@H](c2ccccc2)[C@]2(C)C(=O)Nc3cc(F)ccc3C(=O)N12 | - | - | 54 | - | - | -
COc1ccc(C(=O)N/C(=C\c2cn(S(=O)(=O)N(C)C)c3ccccc23)C(=O)N2CCCC2)cc1 | . | - | 80 | . | - | 90
O=C(Sc1nnc(-c2ccccc2)o1)N1c2ccccc2Sc2ccccc21 | - | - | 60 | - | - | 28
CN(c1ccc(NC(=O)CCc2c[nH]c3ccccc23)cc1)c1ccccn1 | . | - | . | . | - | .
CCOC1=C2[C@H](c3ccccc3Cl)N(S(=O)(=O)c3ccc(C)cc3)C[C@H]2C(C#N)(C#N)C(C#N)(C#N)C1 | . | - | 76 | . | - | -
Cc1cc(=O)[nH]c(SCC(=O)Nc2ccc(C(=O)O)cc2)n1 | - | - | - | - | - | .
COc1ccc(C(C(=O)N(C)C2CCCC2)N(Cc2ccc(F)cc2)C(=O)c2ccc3ccccc3c2)cc1OC (stereo not drawn) | . | - | . | . | - | .
CN1OC[C@@H]2CN(CC3CCCCC3)[C@H](c3ccc(-c4ccc(C#N)cc4)cc3)C[C@@H]21 | . | - | . | . | - | .
SMILES | APOBEC3G inh | NPR1 activator | FAS-TE inh | APOBEC3A inh | NPR2 activator | FAS-TE inh conf
CCCN1C(=O)c2n[nH]c(C)c2C1c1ccc2c(c1)OCO2 (stereo not drawn) | . | - | . | . | - | .
S=c1[nH]nc(-c2cc(-c3ccco3)[nH]n2)n1-c1ccccc1Cl | - | - | - | - | - | .
COC(=O)C1=C(C)NC(C)=C(C(=O)OC)C1c1ccc(OC(=O)c2oc3ccccc3c2C)c(OC)c1 | - | - | 52 | - | - | -
Cc1cc2oc(=O)cc(CN3CCN(S(=O)(=O)/C=C/c4ccccc4)CC3)c2cc1C | - | - | 54 | - | - | -
Cc1ccc(C(=O)O/N=C(\N)Cc2cccs2)cc1[N+](=O)[O-] | - | - | 61.6 | - | - | 76.3
O=C(CN1c2ccccc2Sc2ccccc21)N/N=C/c1ccc([N+](=O)[O-])cc1 | - | - | 69.1 | - | - | -
O=C1S/C(=C\c2ccc(O)c([N+](=O)[O-])c2)C(=O)N1Cc1cccc([N+](=O)[O-])c1 | - | - | 78 | - | - | 51
CC1(C)Oc2ccc3ccc(=O)oc3c2/C(=C/O)C1=O | - | - | - | - | - | .
CCCn1c(=NC(=O)CCS(=O)(=O)c2ccccc2)sc2cc(S(N)(=O)=O)ccc21 | - | - | - | - | - | .
CCCCC#Cc1ccccc1CC(=O)Nc1ccccc1 | - | - | - | - | - | .
Cc1ccc(NC(=O)C2=C(c3ccccc3)S(=O)(=O)CCS2(=O)=O)cc1 | - | - | 75.4 | - | - | 83.0
O=c1c2ccccc2nc(SCc2ccc([N+](=O)[O-])cc2)n1CCCO | - | - | 68.0 | - | - | 49.9
COC(=O)[C@]1(Cc2ccccc2)N[C@H](c2ccc(-c3ccccc3)cc2)[C@@H]2C(=O)N(C)C(=O)[C@@H]21 | - | - | 56 | - | - | -
O=C(COC(=O)c1cccc([N+](=O)[O-])c1)NCc1cccs1 | - | - | 51.5 | - | - | 62.8
Cc1cc(C)cc(Nc2nc3c(S(=O)(=O)c4ccccc4)nnn3c3ccccc23)c1 | . | - | - | . | - | .
CCC(=O)N1CCc2cc(Br)c(S(=O)(=O)N3CCC(C(=O)NCCCOC(C)C)CC3)cc21 | . | - | . | . | - | .
COc1ccc(C(=O)Nc2sc3c(c2C(=O)NCc2ccco2)CCCC3)cc1OC | - | - | - | - | - | .
CC(C)NC(=O)c1sc(=S)n2c1[nH]c(=O)c1ccc(C(=O)NCCc3ccc(Cl)cc3)cc12 | - | - | 64 | - | - | -
COc1cccc(CNC(=O)[C@H]2CCCN2C(=O)[C@H]2CCCN2S(=O)(=O)c2cccc(C)c2)c1 | . | - | . | . | - | .

Assay outcomes: PubChem BioAssay, Sanford-Burnham Center for Chemical Genomics
